Bioassay records as filed in PubChem.
CSC inhib: blocks cancer stem cells; inhibition, % at 7.5 µM; actives 1.1% (n = 300,000); cancer stem cell-like cells viability, luminescence; in the data active means inhibition above about 75%; inconclusive means no clear call, values can overlap the other calls; tested in HMLE shEcad cells
Gli-Sufu block: antagonists of Gli-Sufu signaling | actives 0.74% (n = 340,000) | inhibition, % at 5 µM | Sufu-KO-LIGHT fibroblasts, Gli luciferase reporter luminescence;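 active means inhibition above about 55%, limit read from the data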;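 further: 0% = DMSO-treated cells and 100% = wells with medium but no cells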
PAX8 reporter: inhibitors of PAX8 transcriptional activity in RMG-I cells; RMG-I TPO-luciferase reporter, SteadyGlo, 24 h; inhibition, % at 12.6 µM; actives 1.2% (n = 360,000); AID 652154;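 active means mean replicate inhibition at least 60% with every replicate also reaching 60%; inconclusive means only one of the two criteria is met; inactive means mean below 60% and not all replicates reaching 60%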;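 further: luciferase light reporting Pax8 driven TPO promoter activity; plate controls were median of neutral control wells for no effect and mitoxantrone controls for full effect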
Mdm2-MdmX inh: disrupts the human Mdm2-MdmX interaction; SaOS-2 split-luciferase Mdm2/MdmX complementation, luminescence; O15151+Q00987; actives 3% (n = 330,000); inhibition, % at 8 µM;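 active means inhibition of at least 50% at 8 µM in the primary screen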
Target sequence (O15151 whole entry, looked up): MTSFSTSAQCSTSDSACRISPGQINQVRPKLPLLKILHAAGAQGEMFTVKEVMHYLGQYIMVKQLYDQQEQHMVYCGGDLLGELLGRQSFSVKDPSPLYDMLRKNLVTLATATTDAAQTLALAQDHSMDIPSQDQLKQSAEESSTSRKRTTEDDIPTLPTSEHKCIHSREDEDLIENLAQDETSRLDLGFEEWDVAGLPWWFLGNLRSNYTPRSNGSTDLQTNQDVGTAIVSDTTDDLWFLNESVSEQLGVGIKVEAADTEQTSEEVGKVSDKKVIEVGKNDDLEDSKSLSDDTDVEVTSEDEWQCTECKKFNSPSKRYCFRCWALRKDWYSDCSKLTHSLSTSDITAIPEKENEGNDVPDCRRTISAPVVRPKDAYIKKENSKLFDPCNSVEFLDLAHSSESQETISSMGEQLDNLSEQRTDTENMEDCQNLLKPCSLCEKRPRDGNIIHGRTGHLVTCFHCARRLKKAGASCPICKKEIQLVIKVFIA
Target sequence (Q00987 whole entry, looked up): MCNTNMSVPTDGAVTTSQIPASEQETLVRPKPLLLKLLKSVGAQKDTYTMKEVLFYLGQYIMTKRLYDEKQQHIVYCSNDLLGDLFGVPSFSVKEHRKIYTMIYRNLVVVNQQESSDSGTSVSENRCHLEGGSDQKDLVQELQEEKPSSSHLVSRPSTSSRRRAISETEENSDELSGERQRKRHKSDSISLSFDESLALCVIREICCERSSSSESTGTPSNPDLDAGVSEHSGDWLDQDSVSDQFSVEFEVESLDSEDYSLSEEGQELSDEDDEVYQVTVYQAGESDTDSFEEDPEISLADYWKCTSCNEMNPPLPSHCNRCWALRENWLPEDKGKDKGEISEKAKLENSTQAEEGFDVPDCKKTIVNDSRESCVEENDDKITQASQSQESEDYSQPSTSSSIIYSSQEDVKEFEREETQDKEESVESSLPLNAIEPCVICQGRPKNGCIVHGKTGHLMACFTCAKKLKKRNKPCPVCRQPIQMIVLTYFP
Beta cell apopt: beta cell apoptosis inhibition; AID 435005; protection from apoptosis, % (concentration not given with the values); actives 0.8% (n = 300,000); INS-1E cytokine-induced death, ATP luminescence, 48 h; percent of positive-control rescue, neutral wells zero;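 active means Every replicate reaches about 75%, or at least half do and their mean reaches it too, limit read from the data; inconclusive means At least half of replicates reach the limit but their mean does not; inactive means Under half of replicates reach the limit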;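 further: 0% = cytokine-treated negative control wells and 100% = positive control rescue; higher means more ATP so stronger rescue from cytokine killing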
Shn3 3UTR inh: reduces Shn3 3'UTR luciferase signal in osteoblasts. Clone20 osteoblast Shn3 3'UTR firefly luciferase, 24 h. inhibition, % at 12.5 µM. actives 0.52% (n = 360,000). AID 588674;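 active means mean inhibition of at least 75% with every replicate also reaching 75%; inconclusive means mean inhibition at least 75% but some replicate below; inactive means mean inhibition below 75%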;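 further: 0% = median of neutral control wells and 100% = pilot-screen positive control compound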
Mdm2 MdmX conf: human Mdm2/MdmX binding inhibition, confirmed | shares compounds with Mdm2-MdmX inh | luminescent assay | inhibition, % at 8 µM | actives 55% (n = 10,000); in the data active means inhibition above about 40%
Full FLuc ctr: full-length luciferase inhibition in Mdm2/MdmX counter-screen. shares compounds with Mdm2-MdmX inh. SaOS-2 full-length luciferase counterscreen, luminescence. inhibition, % at 8 µM. actives 77% (n = 6,200). AID 504607;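 active means mean inhibition at 8 µM reaching about 37%, which flags the compound as non-specific, limit read from the data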;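 further: p53-null SaOS-2 cells with luciferase driven by a doxycycline-inducible promoter; compound on cells about two nights before reading with doxycycline added after day one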
Numbers without * were called inactive. In the library only some 4% were active in any assay of this set; here they are far more common.

Screening CO[C@H]1CN(C)C(=O)c2ccc(NS(=O)(=O)c3cn(C)cn3)cc2OC[C@H](C)N(CCC(F)(F)F)C[C@@H]1C returned PAX8 reporter -15.
For Cc1csc(NC(=O)Nc2ccc(Cl)cc2)n1 the results were CSC inhib 1, Gli-Sufu block 4, PAX8 reporter -134, Mdm2-MdmX inh -19, Beta cell apopt 2 and Shn3 3UTR inh -55.
`O=C(C[C@H]1C[C@H]2c3cc(NS(=O)(=O)c4ccc(F)cc4)ccc3O[C@H]2[C@@H](CO)O1)NCCN1CCCCC1` gave PAX8 reporter -11.
`O=C(NCCN1CCCC1)[C@@H]1[C@@H](CO)[C@@H]2Cn3c(cccc3=O)[C@H]1N2C(=O)NC1CCCC1` gave PAX8 reporter -31.
Cc1cc(C(=O)c2ccc(C(C)(C)C)cc2)c(NC(=O)CCl)s1 was read as CSC inhib 50, Gli-Sufu block -6, PAX8 reporter 0, Mdm2-MdmX inh 78*, Beta cell apopt 22, Shn3 3UTR inh 22 and Mdm2 MdmX conf -5.
Cc1c(CCOC(=O)C23CC4CC(CC(C)(C4)C2)C3)sc[n+]1CC(=O)c1ccccc1 was read as CSC inhib -7, Gli-Sufu block 26, PAX8 reporter 27, Mdm2-MdmX inh 54*, Beta cell apopt 54, Shn3 3UTR inh 14 and Mdm2 MdmX conf 26.
Screening Cc1sc(NC(=O)c2ccco2)c(C(c2cccnc2)N2CCC(C)CC2)c1C (stereo unspecified) returned CSC inhib -4, Gli-Sufu block 11, PAX8 reporter 13, Mdm2-MdmX inh 74*, Beta cell apopt -1, Shn3 3UTR inh -13, Mdm2 MdmX conf 76* and Full FLuc ctr 77*.
CN(C)C(=O)c1ccc(-c2ccc([C@H]3[C@@H](CO)N4CCCCN(C(=O)C5CCC5)C[C@@H]34)cc2)cc1 was read as PAX8 reporter -8.
Screening O=C1N[C@@H](Cc2ccccc2)C(=O)N2[C@H]3Nc4ccccc4[C@@]3([C@]34C[C@H]5C(=O)N[C@@H](Cc6ccccc6)C(=O)N5[C@H]3Nc3ccccc34)C[C@@H]12 returned CSC inhib -13, Gli-Sufu block 5, Mdm2-MdmX inh 53*, Beta cell apopt -1 and Mdm2 MdmX conf 20.
`Clc1ccccc1OCc1nnc(-c2ccccc2Br)o1` gave Gli-Sufu block -81, Mdm2-MdmX inh -158, Beta cell apopt 3 and Shn3 3UTR inh -83.
For O=C(C[C@H]1C=C[C@H](NS(=O)(=O)c2ccc(F)cc2)[C@H](CO)O1)NCCN1CCCCC1 the results were PAX8 reporter -17.
For COc1ccc(C(=O)N(C)CCCC2CCCC2)cc1OC1CCN(C(C)C)CC1 the results were CSC inhib 10, Gli-Sufu block 34, PAX8 reporter 12, Mdm2-MdmX inh 55*, Beta cell apopt 13, Shn3 3UTR inh 38, Mdm2 MdmX conf 36 and Full FLuc ctr 72*.
Screening CCOc1cc(C(=O)O/N=C(\N)c2ccccn2)cc(OCC)c1OCC returned CSC inhib -7, Gli-Sufu block -16, PAX8 reporter -3, Mdm2-MdmX inh 77*, Beta cell apopt 3, Shn3 3UTR inh -17, Mdm2 MdmX conf 68* and Full FLuc ctr 85*.
For CCC(=O)N1C[C@@H](C)[C@H](OC)CN(C)C(=O)c2cc(NC(=O)Nc3cccc(F)c3)ccc2OC[C@@H]1C the results were PAX8 reporter 0.
Screening COc1cnc(-c2ccccn2)nc1N(C)c1ccccc1 returned CSC inhib 98*, Gli-Sufu block 28, PAX8 reporter -3, Mdm2-MdmX inh 80*, Beta cell apopt 92*, Shn3 3UTR inh 89*, Mdm2 MdmX conf 77* and Full FLuc ctr 56*.
For CCCCSc1nc(C)cc(SCC(=O)N/N=C/c2cccc(OC)c2O)n1 the results were CSC inhib inconclusive, Gli-Sufu block -2, Mdm2-MdmX inh 72*, Beta cell apopt 48, Shn3 3UTR inh 83, Mdm2 MdmX conf 80* and Full FLuc ctr 34.
Screening COc1cc(-c2nn3c(-c4ccccc4)nnc3s2)cc(OC)c1OC returned CSC inhib 0, Gli-Sufu block 15, Mdm2-MdmX inh 19, Beta cell apopt 7 and Shn3 3UTR inh -29.
`Cn1cc(/C=C2\SC(=S)N(N3CCOCC3)C2=O)c2ccccc21` gave CSC inhib -8, Gli-Sufu block -2, PAX8 reporter 3, Mdm2-MdmX inh 50*, Beta cell apopt -6, Shn3 3UTR inh -1 and Mdm2 MdmX conf 6.
Screening O=c1c2ccccc2nnn1CSc1nnc(-c2cccs2)n1Cc1ccccc1 returned CSC inhib 27, Gli-Sufu block 11, PAX8 reporter -2, Mdm2-MdmX inh 61*, Beta cell apopt 2, Shn3 3UTR inh 20, Mdm2 MdmX conf 49* and Full FLuc ctr 72*.
Screening CC(=O)N1CC2(C1)[C@@H](c1ccccc1)[C@@H](CO)N2Cc1cccc(Cl)c1 returned PAX8 reporter -7.
For COc1ccc(C(=O)NC(=S)NNC(=O)[C@H]2C[C@@H]2c2ccccc2)cc1OC the results were CSC inhib 29, Gli-Sufu block -15, PAX8 reporter 38, Mdm2-MdmX inh 62*, Beta cell apopt 18, Shn3 3UTR inh 65 and Mdm2 MdmX conf 20.
CC(=O)N(C1=C(N)C(=O)c2ccccc2C1=O)C(C)C was read as CSC inhib -6, Gli-Sufu block 7, PAX8 reporter 7, Mdm2-MdmX inh 28, Beta cell apopt 7 and Shn3 3UTR inh -24.
`CCCNC(=O)N(C)C[C@H]1Oc2cc(-c3cncnc3)ccc2S(=O)(=O)N([C@H](C)CO)C[C@@H]1C` gave PAX8 reporter -20.
For O=C(Nc1ccc(N2CCOCC2)cc1)Nc1ccc2nc(-c3ccco3)c(-c3ccco3)nc2c1 the results were Gli-Sufu block 5, Mdm2-MdmX inh 61*, Beta cell apopt 3, Shn3 3UTR inh 41, Mdm2 MdmX conf 41* and Full FLuc ctr 61*.
Screening CCc1cc2c(nc1CC)CCN(CC/C(C)=N/O[C@@H](C)c1cc(-c3c(C)cc(C)cc3C)no1)C2 returned CSC inhib 30, Mdm2-MdmX inh 17 and Beta cell apopt 47.
Screening O=C(CCl)Nc1cc(S(=O)(=O)N2CCCCCC2)ccc1Cl returned CSC inhib 15, Gli-Sufu block 10, PAX8 reporter -8, Mdm2-MdmX inh 92*, Beta cell apopt 1, Shn3 3UTR inh 2, Mdm2 MdmX conf 36 and Full FLuc ctr 50*.
